High-throughput results from PubChem BioAssay.
Hits are enriched below; roughly 7.5% of the tested compounds scored in any of these assays.
FLuc modulator = qHTS profiling assay for firefly luciferase inhibitor/activator using purifed enzyme and Km concentrations of substrates (counterscreen for miR-21 project). Luciferin 4-monooxygenase (Photinus pyralis), P08659. purified FLuc, Km substrates, luminescence inhibition. Potency, µM (doses to about 57.5 µM), for inactives: at the top dose activity change, negative = inhibition, hits mostly inhibitors. 360,000 tested, 6.9% active;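 also: plate controls were vehicle for no effect and reference inhibitor for full effect; nearly all actives have a fitted effect of over 55% in size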
Target sequence (P08659 whole entry, looked up): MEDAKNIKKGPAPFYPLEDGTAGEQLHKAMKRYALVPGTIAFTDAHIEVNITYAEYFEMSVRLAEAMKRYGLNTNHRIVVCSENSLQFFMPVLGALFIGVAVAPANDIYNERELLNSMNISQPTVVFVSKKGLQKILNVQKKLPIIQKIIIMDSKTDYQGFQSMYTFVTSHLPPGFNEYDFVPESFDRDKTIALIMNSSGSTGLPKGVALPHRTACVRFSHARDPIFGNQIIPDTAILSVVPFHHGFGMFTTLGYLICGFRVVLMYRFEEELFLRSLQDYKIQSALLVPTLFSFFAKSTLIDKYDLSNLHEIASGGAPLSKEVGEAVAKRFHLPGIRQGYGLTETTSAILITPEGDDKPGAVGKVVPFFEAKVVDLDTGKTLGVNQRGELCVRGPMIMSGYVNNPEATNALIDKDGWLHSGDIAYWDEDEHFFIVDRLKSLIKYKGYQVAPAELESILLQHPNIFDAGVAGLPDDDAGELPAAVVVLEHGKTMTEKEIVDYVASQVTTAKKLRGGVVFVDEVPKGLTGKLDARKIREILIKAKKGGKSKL
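Purified P. pyralis luciferase, 10 nM final, with Km-level 10 uM D-luciferin and 10 uM ATP in 50 mM Tris acetate pH 7.5, 10 mM Mg acetate, 0.01% Tween-20, 0.05% BSA; 6-point qHTS titration about 60 µM downward; luminescence read.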
Rab9 promoter act = qHTS Assay for Rab9 Promoter Activators. Huh7 Rab9 promoter-luciferase reporter, luminescence, 24 h. Potency, µM (highest dose often 9.22 µM), for inactives: at the highest dose activation, negative = inhibition, most hits filed as activators. 320,000 tested, 2.8% active; also: % of control where 0% means no effect; nearly all actives have a fitted effect of over 60% in size
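Using Huh7 cells stably transfected with Rab9 promoter–luciferase, compounds were incubated 24 h at 37 °C, 5% CO2; luciferase luminescence was read 10 min after reagent addition.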
SMN2 splice up = qHTS Assay for Enhancers of SMN2 Splice Variant Expression | Potency, µM (doses to about 46.1 µM), without a hit: at the top dose activity change, positive = activation, hits mostly activators | 210,000 tested, 2.8% active | HEK293 SMN2-luciferase splicing reporter, luminescence, 30-36 h | AID 1458, 2008; also: % of control where 0% means no effect; nearly all actives have a fitted effect of over 55% in size
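HEK293 cells carry an SMN2 minigene-luciferase reporter in which exon 7 inclusion puts luciferase in frame. Cells were seeded at 2000 cells/well, attached for 10-12 hours, then exposed to compounds for 30-36 hours at 37C before ONE-Glo luminescence.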
ELG1 genotox = qHTS screen for small molecules that induce genotoxicity in human embryonic kidney (HEK293T) cells expressing luciferase-tagged ELG1. HEK293T ELG1-luciferase reporter, luminescence, 16 h. Potency, µM (doses to about 46 µM), inactives show at the top dose activity change, positive = activation, most hits filed as activators. 330,000 tested, 1.3% active; also: % of control where 0% means no effect; nearly all actives have a fitted effect of over 60% in size
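Genotoxic stress is detected as increased luminescence from luciferase-tagged ELG1 in HEK293T cells, measured with ONE-Glo after a 16 hr treatment at 37 °C.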
Luc counter = Counterscreen for Luciferase (Kinase-Glo TM) Inhibition; 200,000 tested, 0.28% active; Kinase-Glo luciferase, ATP luminescence, 8 min; Potency, µM (titrated, usually from 38.3 µM), for inactives: top-dose activity change, negative = inhibition, actives largely listed as inhibitors; AID 1379, 2008; also: % is scaled to controls: 0 for no effect and ±100 for the full control effect; nearly all actives have a fitted effect of over 60% in size
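Light output from Kinase-Glo luciferase with luciferin and 10 uM ATP in 50 mM imidazole pH 7.2, KCl, MgCl2, Tween 20, BSA; compound pin-delivered, 8-min ambient incubation, then luminescence read.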
NPC1 promoter act = qHTS Assay for NPC1 Promoter Activators. Huh7 NPC1 promoter luciferase reporter, 24 h. Potency, µM (titrated, usually from 9.22 µM), for inactives: at the top dose activation, actives largely listed as activators. 320,000 tested, 2.4% active; also: % of control where 0% means no effect; nearly all actives have a fitted effect of over 60% in size
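Luminescence read-out of NPC1 promoter-driven luciferase in stably transfected Huh7 cells; compounds delivered in DMSO and left 24 h at 37C, 5% CO2, qHTS titration format.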
Active calls of the source: *; ? = inconclusive; · = no result given; [ ] = dose if it differs, or a comment. Calls follow the shape of the dose curve; as a rule, active = well fitted curve in the direction sought with a large enough effect; inconclusive = small, poorly fitted or top-dose-only effect, or another doubt; inactive = no such curve, though single readings can be large; an effect the other way counts as inactive or inconclusive. Potency is read from the fitted curve at half-maximal effect.

SMILES	FLuc modulator	Rab9 promoter act	SMN2 splice up	ELG1 genotox	Luc counter	NPC1 promoter act
O=C(Nc1cccc(C(=O)N2CCN(c3ccc(Cl)cc3)CC2)c1)c1nsc2ccccc12	1.2µM*	·	·	·	·	·
CC(=O)c1c(C)[nH]c(C(=O)NCCc2ccccc2)c1C	11µM*	1.3µM*	11µM*	?	-5%	2.5µM*
Cc1ccccc1C(=O)Oc1cccc2c(O)cccc12	?	7%	·	-1%	·	8%
CC1Cc2cc(S(=O)(=O)N(C)c3ccc(Br)cc3)ccc2N1C(=O)C1CC1 (stereo not drawn)	1%	·	·	·	·	·
Cc1ccc(-n2nc(C)c3c2OC(N)=C(C#N)C3c2ccoc2)cc1 (stereo not drawn)	11µM*	12%	7%	1%	-5%	7%
CC1CCCC(NC(=O)C2COc3ccccc3O2)C1C (stereo not drawn)	4%	12%	·	2%	·	1%
CCN(CC)c1ccc2nc3c(=O)n(C)c(=O)n(C)c3nc2c1	-20%	·	-18%	·	·	·
CC1(C)C(=O)N(CC(=O)Nc2ccc(Br)cc2F)c2ccccc21	-13%	·	·	·	·	·
Cc1ccc(-c2nc(C#N)c(N3CCC(C)CC3)o2)cc1	?	0.1µM*	·	3%	·	?
COc1cc(/C=N/Nc2ccc(Cl)c(C(=O)O)c2)ccc1OC(=O)c1ccco1	?	26%	3%	-20%	3%	?
C=CCn1c(O)c(N=O)c2ccccc21	-3%	0%	·	2%	·	0%
COC(=O)CC(=O)CSc1nc2cc(C(=O)NC(C)C)ccc2c(=O)n1CCc1ccccc1	-2%	·	·	·	·	·
CCOc1ccc(N(C(=O)c2ccc(OC)cc2)S(=O)(=O)c2ccc3c(c2)n(C)c(=O)n3C)cc1	-6%	·	-8%	·	·	·
CCCC(=O)OCc1cnc(C)c2oc(=O)c(C(=O)Nc3ccccc3)cc12	-3%	·	·	·	·	·
COc1cccc(/C=N/NC(=O)NC2CCCCC2)c1O	17µM*	?	·	?	·	?
CC(C)(C)n1ncc2c(=O)n(Cc3cccc(Cl)c3Cl)cnc21	-12%	·	·	·	·	·
c1c2c(cc3sc(N4CCOCC4)nc13)OCO2	6µM*	1.1µM*	11µM*	?	11µM*	2.8µM*
CC(=O)Nc1ccc(S(=O)(=O)Nc2cc(C)cn(Cc3ccccc3)c2=O)cc1	4%	3%	·	-10%	·	-1%
Cc1ccc(-c2nc(N/N=C/c3cccc([N+](=O)[O-])c3)c3ccccc3n2)cc1	0.54µM*	-3%	5%	0%	-5%	?
CC(C)(C)C(=O)Nc1ccc(-c2cnco2)cc1	17µM*	18%	·	14%	·	21%
Cc1ccc(NC(=O)C2OCCc3ccccc32)cc1 (stereo not drawn)	?	5%	·	7%	-1%	21%
Cc1ccccc1NC(=O)CSc1ncc2c(n1)-c1ccccc1N(C)S2(=O)=O	-8%	·	·	·	·	·
N#Cc1nc(-c2cccs2)oc1NCCc1ccccc1	19µM*	7%	-7%	?	-2%	18%
CC(=O)c1c(C)nc(Nc2nc3ccccc3s2)nc1C	0.76µM*	?	·	?	·	?
CCC(=O)N1CCc2cc(Br)cc(S(=O)(=O)N3CCN(c4cccc(Cl)c4)CC3)c21	1%	·	-3%	·	·	·
SMILES	FLuc modulator	Rab9 promoter act	SMN2 splice up	ELG1 genotox	Luc counter	NPC1 promoter act
Cc1ccccc1-c1ccc(C=Nc2c(C)n(C)n(-c3ccccc3)c2=O)o1	4.8µM*	2%	-34%	3%	-10%	2%
O=c1c(N2CCc3ccccc3C2)csc2ccccc12	9.5µM*	·	·	·	·	·
COc1cccc(OCc2cc(C(=O)N3CCCC3c3ccccn3)no2)c1 (stereo not drawn)	15µM*	2.8µM*	·	?	·	2.2µM*
Cc1csc(NC(=O)CSc2nnc(NC(=O)NC(C)(C)C)s2)n1	6µM*	4%	·	26%	·	3%
CCCn1c2ccccc2c2cnn(CC(=O)N(CCCOC)Cc3ccco3)c(=O)c21	-8%	·	·	·	·	·
O=C(Nc1nnc(C2CC2)s1)c1ccc(Cl)nc1	12µM*	?	·	?	·	?
Cc1ccc2c(c1)COc1c3ccc(C(=O)N4CCCCC4)cc3nn1-2	3.8µM*	?	·	?	·	3.2µM*
Cc1ccc(C(=O)O/N=C(\N)Cc2cccs2)cc1[N+](=O)[O-]	0%	3.2µM*	·	?	·	2.2µM*
Cc1ccc(CONC(=O)c2cccc(C)c2)cc1	?	?	·	-1%	·	16%
COc1ccc(CN2C(=O)N(c3cccc(C)c3)C(=O)C2CC(=O)Nc2ccc(F)cc2)cc1OC (stereo not drawn)	-3%	·	-6%	·	·	·
COC(=O)[C@@H](C)NC(=O)c1ccc2oc(CCc3ccccc3)nc2c1	21µM*	2.5µM*	·	?	·	4µM*
COc1cccc(NC(=O)Cn2cnc3c(oc4nc5c(cc43)CCCC5)c2=O)c1	-2%	-4%	·	?	·	-1%
CC(C)NC(=O)c1nn(C)c2c1CS(=O)(=O)c1ccccc1-2	0%	·	·	·	·	·
COc1cccc(/C=C2\N=C(C3CCCCC3)OC2=O)c1OC	15µM*	1%	-14%	3%	-1%	0%
C/C(=N/OCO/N=C(/C)c1ccc(F)cc1)c1ccc(F)cc1	3%	10%	8.9µM*	5%	3%	0%
CCOc1ccc(CNC(=O)c2cnc3sc(N4CCC(C)CC4)nn3c2=O)cc1OC	-7%	·	·	·	·	·
N#Cc1nc(-c2ccco2)oc1NCCc1ccccc1	?	8%	7%	3%	0%	9%
O=C(N/N=C/c1ccccn1)c1cc([N+](=O)[O-])cc([N+](=O)[O-])c1	-8%	-2%	-4%	6%	4%	-3%
O=C(CSc1ccccc1)Nc1ccc2c(c1)OCO2	17µM*	?	·	?	·	?
CC1(Cn2ccnn2)[C@H](C(=O)O)N2C(=O)C[C@H]2S1(=O)=O (stereo partly drawn)	·	·	·	·	1%[39.9 µM]	·
Cc1ccc(Cc2nc3ccccc3nc2SCC(=O)N2CCc3ccccc32)cc1	1%	·	·	·	·	·
